Shown are actives, neighbours in structure and some others; about 8% of the full set was active somewhere.
Lassa entry inh: Lassa virus entry inhibition; Lassa virus pseudotype entry inhibition, cell reporter; Potency, µM (series often up to 37.9 µM), hits mostly inhibitors; hit rate 1.2% among 300,000; AID 540256; calls by dose curve; tested in HEK293 cells; also: nearly all actives have a fitted effect of over 50% in size
HCMV inh: inhibitors of human cytomegalovirus; activity change, negative = inhibition, % at 57.5 µM; hit rate 4.5% among 410,000; AID 1259415; HFF cells, HCMV-luciferase reporter, 72 h; hits give low values; in the data active = activity change below about -60%; inconclusive = no clear call, values can overlap the other calls; inactive = above about -39%
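Cell-based, HFFs, 1000 cells/well, 16 h 37C; cpds in DMSO + HCMV-luc, MOI 1 PFU/cell; 72 h 37C; OneGlo luminescence after 5 min RT; norm. to buffer vs Salinomycin 10uM.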
FMDV inh: antivirals against foot and mouth disease virus. AID 1159524. Potency, µM (series often up to 57.9 µM), most hits filed as inhibitors. FMDV antiviral cell-based qHTS. hit rate 1.2% among 410,000; calls by dose curve; tested in HEK293T cells; also: read-out not given here; nearly all actives have a fitted effect of over 45% in size
MARV entry inh: blocks Marburg virus binding to or entry into cells. Marburg virus pseudotyped entry inhibition, cell reporter. Potency, µM (top dose mostly 37.8 µM), usual class: inhibitors. hit rate 1.8% among 300,000; calls by dose curve; tested in HEK293 cells
SARS PLP yeast: blocks SARS-CoV papain-like protease in a yeast assay; S. cerevisiae expressing SARS-CoV PLpro, growth rescue; hit rate 0.19% among 330,000; AID 485353; Potency, µM (doses to about 32.9 µM), most hits filed as activators; calls by dose curve; also: nearly all actives have a fitted effect of over 55% in size
HCV inh: inhibitors of hepatitis C virus infection; Huh7.5.1 HCVcc-Cre infection, luciferase reporter, 44 h; Potency, µM (doses to about 41.8 µM), actives largely listed as inhibitors; hit rate 3.4% among 340,000; active = well fitted inhibition curve with a large enough effect; inconclusive = small, poorly fitted or top-dose-only effect, or another doubt; inactive = no such curve, though single readings can be large or run the other way
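Luciferase read-out (15 sec integration) after a 15 min room-temperature substrate step quantifies HCVcc-Cre infection. Cells, 1,000 per well, had compound added 4 h post-plating, then virus at ~0.5 moi, and were cultured 44 h.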
Each line names hits and unclear results; the compound was inactive in the other large screens; ! = a repeat was not active.

COc1ccc(-n2nc(C(=O)Nc3ccc(OC)c(OC)c3)c3c4ccccc4n(C)c3c2=O)cc1	Lassa entry inh inconclusive, HCMV inh -64, HCV inh inconclusive
COC(=O)C1=CN(c2ccc(OC)cc2)C=C(C(=O)OC)C1c1ccc(C)c([N+](=O)[O-])c1	Lassa entry inh inconclusive, HCMV inh -78, FMDV inh inconclusive, MARV entry inh inconclusive, HCV inh inconclusive
COc1ccc(N2CCN(c3cc(C(=O)Nc4cc(OC)c(OC)c(OC)c4)ncn3)CC2)cc1OC	none (no result: Lassa entry inh, MARV entry inh, SARS PLP yeast, HCV inh)
O=C(NCc1cccs1)C1CC(=O)N(c2ccc(Cl)cc2)C1 (centres undefined)	none
Cc1ccc(NC(=O)CC2(CC(=O)O)CCCC2)cc1	none
CCOc1ccc(CN2CCN(CC3=Cc4cccc(OC)c4OC3)CC2CCO)cc1 (centres undefined)	FMDV inh inconclusive, HCV inh 10µM (no result: Lassa entry inh, MARV entry inh)
CCc1nc2cc(C(=O)N3CCC[C@H]3CO)cc(NC(=O)c3ccccc3OC)c2n1C	none (no result: Lassa entry inh, HCMV inh, MARV entry inh, SARS PLP yeast, HCV inh)
COc1cccc(NS(=O)(=O)c2cc3c4c(c2)C(C)C(=O)N4CCC3)c1 (centres undefined)	Lassa entry inh inconclusive (no result: MARV entry inh, SARS PLP yeast, HCV inh)
CN1CCN(C2=Cc3ccccc3Sc3cc(F)c(F)cc32)CC1	Lassa entry inh inconclusive, FMDV inh inconclusive, MARV entry inh inconclusive, HCV inh 11µM
CCC(C(=O)NCCc1ccc(OC)c(OC)c1)n1nc(C)c2sc3ccccc3c2c1=O (centres undefined)	none (no result: SARS PLP yeast, HCV inh)
CCCNC(=O)c1ccc2c(c1)N=C(C)c1c(C)ccc(C)c1S2	Lassa entry inh inconclusive, HCMV inh -102, MARV entry inh inconclusive (no result: SARS PLP yeast, HCV inh)
CCN(CC)CCC(=O)N1C/C(=C/c2ccccc2)C(=O)/C(=C\c2ccccc2)C1	Lassa entry inh 10µM, HCMV inh -100, FMDV inh 3.5µM, MARV entry inh 11µM, HCV inh inconclusive (no result: SARS PLP yeast)
CC(C)CNc1ncnc2c1ncn2[C@H]1CN(Cc2cccc3ccccc23)C[C@@H](CO)O1	HCMV inh -69.6 (no result: Lassa entry inh, MARV entry inh, SARS PLP yeast, HCV inh)
CN(Cc1ccccc1)c1nc(N)c([N+](=O)[O-])c(Nc2cccc(F)c2)n1	HCV inh 11µM
O=C1C2=C(C(=O)c3ccccc31)[C@H]1O[C@](c3ccsc3)(Cc3ccccc31)O2	none (no result: Lassa entry inh, HCMV inh, FMDV inh, SARS PLP yeast, HCV inh)
Cc1ccccc1/C=C/c1nc2ccccc2c(=O)[nH]1	Lassa entry inh inconclusive, MARV entry inh inconclusive
c1ccc2sc(SCc3ccc(-c4nnco4)cc3)nc2c1	Lassa entry inh 11µM, MARV entry inh inconclusive, HCV inh inconclusive
COc1cc(OC)cc(C(=O)N[C@H](C(=O)Nc2nnc(C3CC3)s2)C(C)C)c1	MARV entry inh inconclusive
O=C(/C=C/c1ccc(Cl)cc1Cl)c1ccc[nH]1	none (no result: Lassa entry inh, MARV entry inh)
CCNC1=C(Cl)C(=O)c2ccccc2C1=O	HCV inh inconclusive
NS(=O)(=O)c1cc(C(=O)NCC2CCCCC2)ccc1Cl	none
CN(CCc1ccccn1)C(=O)CCC1CCCN(C(=O)CN2CCCCCC2)C1 (centres undefined)	none
COc1ccccc1/C=C/CN1CCC(n2nccc2NC(=O)CCc2ccccc2)CC1	HCMV inh inconclusive, FMDV inh inconclusive, HCV inh 3.5µM (no result: Lassa entry inh, MARV entry inh)
COc1ccccc1CNCc1cc(OC)c(OC)cc1OC	none
CN(C(=O)Cn1nnc(-c2ccc(S(C)(=O)=O)cc2)n1)c1ccccc1	HCMV inh inconclusive (no result: SARS PLP yeast, HCV inh)
CCCCOc1ccc(C(=O)N2CCCC2)cc1	Lassa entry inh inconclusive, MARV entry inh inconclusive
CCC1CN(CCNC(=O)c2cc(C(C)C)nn2C)Cc2cc(OC)ccc2O1 (centres undefined)	none (no result: Lassa entry inh, HCMV inh, MARV entry inh, SARS PLP yeast, HCV inh)
Cc1ccccc1NC(=O)CC1SC(=O)N(c2ccccc2)C1=O (centres undefined)	none
Cc1nn(-c2ccccc2)c(C)c1C(=O)OCC(N)=O	none (no result: Lassa entry inh, MARV entry inh)
CCOc1ccc(NC(=O)C2CCC(CNc3c(N4CCC(C)CC4)c(=O)c3=O)CC2)cc1 (centres undefined)	none
Brc1cc(-c2ccccc2)nc(-c2ccccc2)n1	HCV inh 11.2µM (no result: SARS PLP yeast)
O=C(Nc1ccc(N2CCCCC2)c(Cl)c1)c1cccnc1	Lassa entry inh 0.89µM, HCMV inh -78, MARV entry inh 1µM, HCV inh inconclusive
Cn1nnnc1N=N/C(=N/Nc1ccccc1)c1ccccc1	Lassa entry inh inconclusive, HCMV inh -86, MARV entry inh 1µM, HCV inh 4µM
COc1ccc(C(CNC(=O)c2cccc([N+](=O)[O-])c2)N2CCOCC2)cc1 (centres undefined)	none (no result: SARS PLP yeast, HCV inh)
Cc1ccccc1NC(=S)N(C)Cc1cn(C)c2ccccc12	HCMV inh -70
CS(=O)(=O)N1CCN(c2ccccc2NC(=O)c2ccc(-c3ccc(Br)cc3)o2)CC1	HCV inh 6.3µM
CCOc1ccc(NC(=O)CCNc2c(N3CCCC3)c(=O)c2=O)cc1	HCMV inh -60.9, MARV entry inh inconclusive
CC1CCN(c2ccc(C(=O)Nc3ccc4c(c3)OCO4)cc2[N+](=O)[O-])CC1	HCMV inh -61, MARV entry inh inconclusive, HCV inh 4.5µM
CSc1ccc(CCNC(=O)CN2C(=O)c3cccnc3Oc3ccc(C)cc32)cc1	Lassa entry inh inconclusive, HCMV inh active!, FMDV inh inconclusive, HCV inh inconclusive
Cc1ccc(CN2C3CCCC2CC(NC(=O)c2ccc(F)cc2)C3)cc1 (centres undefined)	MARV entry inh 7.1µM
CCOc1ccc2ncc(S(=O)(=O)c3ccccc3)c(N3CCN(c4ccc(OC)cc4)CC3)c2c1	Lassa entry inh inconclusive, MARV entry inh inconclusive, HCV inh inconclusive
NC(=O)c1cc(-c2ccccc2)nc(N2CCOCC2)n1	MARV entry inh inconclusive, HCV inh 5µM
COc1ccc(NC(=O)c2c(C)oc3ccc(O)c(CN4CCCCCC4)c23)cc1	Lassa entry inh inconclusive, HCMV inh -67.3, MARV entry inh inconclusive (no result: SARS PLP yeast, HCV inh)
CCOC(=O)c1ccc(NC(=O)CN2C(=O)c3cccnc3Oc3ccc(Cl)cc32)cc1	none (no result: MARV entry inh, SARS PLP yeast, HCV inh)
CCCCCOc1ccc(Br)cc1/C(C)=N/NC1=NCCN1	Lassa entry inh inconclusive, HCMV inh -92, FMDV inh inconclusive, MARV entry inh 10µM, HCV inh 6.3µM
COc1cc(OC)c(OC)cc1/C=C/C(=O)c1ccc(NS(=O)(=O)c2ccc(C)cc2)cc1	Lassa entry inh inconclusive, HCMV inh -78, MARV entry inh inconclusive, HCV inh inconclusive
CCCCCN1C(C(=O)c2ccccc2)=C(OC(=O)CC)c2ccccc2S1(=O)=O	Lassa entry inh inconclusive, HCMV inh -104, MARV entry inh inconclusive (no result: SARS PLP yeast, HCV inh)
CCC(C)c1ccc(C(C)NC(=S)NCc2ccc(F)cc2)cc1 (centres undefined)	Lassa entry inh inconclusive, HCMV inh -67, FMDV inh inconclusive, MARV entry inh inconclusive, HCV inh 7.1µM
CN1CCN(C2=Cc3ccccc3Sc3cc(F)c(Cl)cc32)CC1	FMDV inh inconclusive, MARV entry inh inconclusive, HCV inh 13µM
Cc1cccc(N2CCN(C(=O)c3ccc(CS(=O)(=O)c4ccccc4C)o3)CC2C)c1 (centres undefined)	HCMV inh -67
COCc1c(C(=O)NC2CCCCC2)cnn1-c1nccc(-c2cc(C)sc2C)n1	none (no result: Lassa entry inh, HCMV inh, MARV entry inh, SARS PLP yeast, HCV inh)
CC1CCCN(c2ccc(C(=O)Nc3ccc4c(c3)OCO4)cc2[N+](=O)[O-])C1 (centres undefined)	Lassa entry inh inconclusive, HCMV inh inconclusive, FMDV inh inconclusive, MARV entry inh inconclusive, HCV inh inconclusive
COc1cc(/C=C/C(=O)c2c(O)n(CCc3ccccc3)c(=O)[nH]c2=O)ccc1O	Lassa entry inh inconclusive, HCMV inh -97, MARV entry inh inconclusive

Screening data from PubChem BioAssay.
